# Laboratory results from PubChem BioAssay (EPA / NIEHS).
# Several values for one entry are separate records, joined by “and”; a condition that tells them apart may be missing. Equal values may be shown once. Results filed as inconclusive are left out. Activity calls are given as the source filed them. Rule for the calls, unless noted: active = hit-call score of the fitted dose curve at least 0.9, where 1 is the maximum; inconclusive = response in the unintended direction; inactive = score below 0.9.
# Assays:
# DIO2 (gene 1734) = test: CCTE_GLTED_hDIO2: CCTE's human Deiodinase 2 (DIO2) Inhibition Assay, Great Lakes Toxicology and Ecology Division (GLTED) Lab (AID 2284050)
# Procedure, shortened: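 Iodide released by human deiodinase 2 over 3 h with test chemical, measured spectrophotometrically via Sandell-Kolthoff cerium/arsenic reaction. Run n=3; inhibition referenced to DMSO.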
# [1] = CCTE_Mundy_HCI_hNP1_Pro_ResponderAvgInten: CCTE's Proliferation Assay in human neuroprogenitor cells, Mundy Lab (AID 2284224);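 note: human neural progenitor cells hNP1 derived from WA09 embryonic stem cells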
# Procedure, shortened: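 Proliferation was scored as BrdU labelling intensity in human neural progenitors derived from WA09 embryonic cells, measured 26.25 hours after chemical dosing. Activity was fitted relative to DMSO.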
# [2] = target: rat Androgen Receptor (AR), Ar (gene 24208) (UniProt P15207); test: NVS_NR_rAR: NovaScreen (NVS) Nuclear Receptor Binding Assay for rat Androgen Receptor (AR) (AID 2283366)
# Procedure, shortened: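 Actives from a duplicate single-concentration (25 uM) primary run went on to concentration series. Displacement of radioligand was counted by filtration and scintillation, 18 h post-dose, using prostate extracts from testosterone-pretreated rats, with DMSO as baseline.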
# [3] = CCTE_Deisenroth_AIME_96WELL_CTox_Active: Cytotoxicity Assessment (CTOX) in CCTE's 96-well Estrogen Receptor Transactivation Assay with AIME metabolic competence (metabolism positive), Deisenroth Lab (AID 2284028)
# Procedure, shortened: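 Cytotoxicity in VM7Luc4E2 breast cells after 24 h exposure to medium from a 2 h metabolic pre-incubation with induced rat hepatic S9 in alginate microspheres; fluorescent live-cell protease readout, 10-point series 0.002–200 uM, n=4.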
# [4] = CCTE_Deisenroth_AIME_96WELL_CTox_Inactive: Cytotoxicity Assessment (CTOX) in CCTE's 96-well Estrogen Receptor Transactivation Assay without AIME metabolic competence (metabolism negative), Deisenroth Lab (AID 2284029)
# Procedure, shortened: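 Metabolism-negative mode: alginate-water lids without rat S9, 2 h pre-incubation of 10-point series (0.002 - 200 uM). Conditioned medium on VM7Luc4E2 cells 24 h; loss of fluorescent live-cell protease signal marks cytotoxicity.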
# [5] = target: Glucocorticoid receptor (Homo sapiens) (UniProt P04150); test: NVS_NR_hGR: NovaScreen (NVS) Nuclear Receptor Binding Assay for human Glucocorticoid Receptor (GR) (AID 2283363);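 note: activity is loss of specific radioligand binding signal relative to DMSO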
# Procedure, shortened: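 Compounds first tested in duplicate at 25 uM, actives followed up in concentration series. Binding to extracted GR protein measured as competitive radioligand displacement, filter scintillation read 16 h post-dosing, normalised to DMSO.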
# IYD (gene 389434) = test: CCTE_GLTED_hIYD: CCTE's human Iodotyrosine Deiodinase (xIYD) Inhibition Assay, Great Lakes Toxicology and Ecology Division (GLTED) Lab (AID 2284317);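 note: cell-free human IYD enzyme made in baculovirus insect cells; iodide freed from monoiodotyrosine measured by cerium arsenite color change at 420 nm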
# Procedure, shortened: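 In the IYD assay, iodide released from MIT by insect-cell-expressed human enzyme was quantified after 3 h via Sandell-Kolthoff rate at 420 nm, with plate-wise normalization to MNT and solvent controls.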
# [6] = target: Estrogen receptor (Homo sapiens) + Estrogen receptor beta (Homo sapiens) (UniProt P03372+Q92731); test: OT_ER_ERaERb_0480: Odyssey Thera (OT) 8-hour HEK293T Protein-Complementation Assay for Estrogen Receptor-alpha/-beta Heterodimer (AID 2283352)
# Procedure, shortened: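 Fluorescence intensity readout from a protein-fragment complementation reporter in HEK293T; ER-alpha/ER-beta LBD heterodimer. Dosing 8 h. Gain-of-signal fit relative to DMSO negative control; laser scanning cytometry of whole-well cell population.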
# [7] = target: guinea pig Opioid, Kappa 1 Receptor (OpiateK), OPRK1 (gene 100135587) (UniProt P41144); test: NVS_GPCR_gOpiateK: NovaScreen (NVS) G Protein-Coupled Receptor Assay for guinea pig Opioid, Kappa 1 Receptor (OpiateK) (AID 2283252);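 note: active means reduced radioligand binding relative to DMSO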
# Procedure, shortened: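 Radioligand binding to kappa opioid receptor in guinea pig cerebellar membranes, read by filtration and scintillation at 2 h. Compounds first tested in duplicate at 25 uM, then actives in concentration series; signal loss fitted against DMSO.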
# AR (gene 367) = AR (gene 367) (UniProt P10275); test: ACEA_AR_agonist_80hr: ACEA Biosciences xCELLigence Real-Time Cell Analysis on Androgen Receptor Agonism for Proliferation (AID 2283783);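 note: hits increase impedance growth signal above DMSO baseline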
# Procedure, shortened: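 Eight concentrations, 1:4 serial dilution from a 100 uM final top, in biological duplicate. Impedance-based real-time growth of 22Rv1 cells after overnight baseline, recorded hourly and read at 80 hours. Controls: testosterone, MG132, assay media.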
# [8] = target: human Thromboxane A2 Receptor (TXA2), TBXA2R (gene 6915) (UniProt P21731); test: NVS_GPCR_hTXA2: NovaScreen (NVS) G Protein-Coupled Receptor Assay for human Thromboxane A2 Receptor (TXA2) (AID 2283282);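 note: actives reduce bound radioligand signal relative to DMSO baseline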
# Procedure, shortened: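 Filter scintillation counting of bound radioligand, human platelet protein, 1 h exposure. Single-concentration duplicates (25 uM) first, concentration-response follow-up for actives. Binding loss scored against DMSO baseline.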
# PGR (gene 5241) [9] = target: PGR (gene 5241) (UniProt P06401); test: TOX21_PR_BLA_Followup_Antagonist_ratio: Tox21 HEK293 Progesterone Receptor (PR) Antagonism Beta-lactamase Follow-Up Assay, Ratio (AID 2283934);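 note: PR-UAS-bla HEK293T cells stimulated with 1 nM R5020 agonist for 16 hr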
# Procedure, shortened: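 Readout is the blue/green (ch2/ch1) substrate cleavage ratio after 2 hours at room temperature, following 16 hr co-treatment of PR-bla HEK293T cells with compound and 1nM promegestone. Multiplexed CellTiter-Glo viability flags cytotoxicity; DMSO baseline.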
# PGR (gene 5241) [10] = target: PGR (gene 5241) (UniProt P06401); test: TOX21_PR_LUC_Followup_Antagonist: Tox21 HEK293 Progesterone Receptor (PR) Antagonism Luciferase Follow-Up Assay (AID 2283938);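 note: curve fitted upward as signal gain over DMSO baseline despite antagonist label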
# Procedure, shortened: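 Luminescence from ONE-Glo reagent, measured after 30 min at room temperature, served as readout. Cells (HEK293 carrying PR-A-luc) had been treated 16 h at 37C with DMSO-dissolved compounds. Activity was fitted against DMSO controls.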
# [11] = CCTE_Padilla_ZF_144hpf_TERATOSCORE: (Legacy) CCTE's 144 Hour Post-fertilization zebrafish Assay Teratoscore, Padilla Lab (AID 2283679; active = hit-call score of the fitted dose curve at least 0.9, where 1 is the maximum; inactive = score below 0.9;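 note: zebrafish embryos with chorions exposed by immersion from 6-8 hpf to 5 dpf with daily renewal; teratogenicity score from eye scoring of death hatching and malformations at 144 hpf; higher score means more developmental defects relative to DMSO baseline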)
# Procedure, shortened: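 Larvae scored by eye at 144 hpf for death, hatching and malformations after a day in clean Hanks'. Before that, daily-renewed exposure at 80 uM (0.4% DMSO, 26C) from roughly 6-8 hpf through 5 dpf, 4 embryos per chemical.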
# THRB (gene 7068) [12] = target: THRB (gene 7068) (UniProt P10828); test: TOX21_TRB_BLA_Antagonist_Followup_ratio: Tox21 Thyroid Hormone Receptor beta Antagonism Beta-lactamase (BLA) Follow-Up Assay, Ratio (AID 2283958)
# Procedure, shortened: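 Beta-lactamase reporter ratio (460/530 nm, CCF4-AM substrate, 2 h room temperature) was read in TRb-bla HEK293T cells after 18 h compound treatment (11 concentrations, triplicate) at 37C in 2% charcoal-stripped FBS medium. Loss of signal fitted against DMSO.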
# [13] = TOX21_TRB_BLA_Antagonist_Followup_viability: Viability Assessment in the Tox21 Thyroid Hormone Receptor beta Antagonism Beta-lactamase (BLA) Follow-Up Assay (AID 2283961)
# Procedure, shortened: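 Viability read as CellTiter-Glo ATP luminescence (loss of signal = cytotoxicity) in the same plates as the TRβ-bla readout. TRβ-LBD/GAL4 UAS-bla HEK293T cells were exposed to compounds, 11 concentrations in triplicate, for 18 h at 37C/5% CO2.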
# THRB (gene 7068) [14] = target: THRB (gene 7068) (UniProt P10828); test: TOX21_TRB_COA_Antagonist_Followup_ratio: Tox21 Thyroid Hormone Receptor beta Antagonism through Coactivator Recruitment Follow-Up Assay, Ratio (AID 2283967)
# Procedure, shortened: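 Coactivator recruitment to the GST-tagged TRb ligand-binding domain (5.0 nM) was read as the 520/495 nm TR-FRET ratio, using 200 nM fluorescein SRC-2 peptide and 2 nM terbium anti-GST. Scaled between DMSO and T3 wells; loss of signal fitted.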
# [15] = target: Retinoic acid receptor RXR-alpha (Homo sapiens) (UniProt P19793); test: TOX21_TR_RXR_BLA_Antagonist_Followup_ratio: Tox21 Thyroid Hormone Receptor beta Retinoid X Receptor alpha (RXRa) Antagonism Beta-lactamase (BLA) Follow-Up Assay, Ratio (AID 2283972)
# Procedure, shortened: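 Beta-lactamase reporter readout as cleaved/uncleaved substrate ratio (460:530 nm) after 2 h substrate loading at room temperature. GAL4-RXRa bla HEK293T cells were exposed 16 h at 37C to 11-point compound series; loss of signal scored against DMSO baseline.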
# [16] = TOX21_TR_RXR_BLA_Antagonist_Followup_viability: Viability Assessment in the Tox21 Thyroid Hormone Receptor beta Retinoid X Receptor alpha (RXRa) Antagonism Beta-lactamase (BLA) Follow-Up Assay (AID 2283979)
# Procedure, shortened: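 Follow-up compounds (11 concentrations, triplicate) were incubated 16 h at 37C/5% CO2 with HEK293T RXRa-bla cells seeded at 2,500/well in charcoal-stripped-serum medium. ATP content by CellTiter-Glo luminescence gave viability; curves fitted in both directions against DMSO.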
# [17] = target: human Adenosine A2a Receptor (AdoRA2a), ADORA2A (gene 135) (UniProt P29274); test: NVS_GPCR_hAdoRA2a: NovaScreen (NVS) G Protein-Coupled Receptor Assay for human Adenosine A2a Receptor (AdoRA2a) (AID 2283256)
# Procedure, shortened: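 Compounds screened in duplicate at 25 uM, with actives followed up in concentration series, for displacement of a radioligand from HEK293-derived receptor protein. Bound counts read by filter scintillation at 1.5 hours, DMSO as baseline.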
# PGR (gene 5241), sequence (P06401 whole entry, looked up): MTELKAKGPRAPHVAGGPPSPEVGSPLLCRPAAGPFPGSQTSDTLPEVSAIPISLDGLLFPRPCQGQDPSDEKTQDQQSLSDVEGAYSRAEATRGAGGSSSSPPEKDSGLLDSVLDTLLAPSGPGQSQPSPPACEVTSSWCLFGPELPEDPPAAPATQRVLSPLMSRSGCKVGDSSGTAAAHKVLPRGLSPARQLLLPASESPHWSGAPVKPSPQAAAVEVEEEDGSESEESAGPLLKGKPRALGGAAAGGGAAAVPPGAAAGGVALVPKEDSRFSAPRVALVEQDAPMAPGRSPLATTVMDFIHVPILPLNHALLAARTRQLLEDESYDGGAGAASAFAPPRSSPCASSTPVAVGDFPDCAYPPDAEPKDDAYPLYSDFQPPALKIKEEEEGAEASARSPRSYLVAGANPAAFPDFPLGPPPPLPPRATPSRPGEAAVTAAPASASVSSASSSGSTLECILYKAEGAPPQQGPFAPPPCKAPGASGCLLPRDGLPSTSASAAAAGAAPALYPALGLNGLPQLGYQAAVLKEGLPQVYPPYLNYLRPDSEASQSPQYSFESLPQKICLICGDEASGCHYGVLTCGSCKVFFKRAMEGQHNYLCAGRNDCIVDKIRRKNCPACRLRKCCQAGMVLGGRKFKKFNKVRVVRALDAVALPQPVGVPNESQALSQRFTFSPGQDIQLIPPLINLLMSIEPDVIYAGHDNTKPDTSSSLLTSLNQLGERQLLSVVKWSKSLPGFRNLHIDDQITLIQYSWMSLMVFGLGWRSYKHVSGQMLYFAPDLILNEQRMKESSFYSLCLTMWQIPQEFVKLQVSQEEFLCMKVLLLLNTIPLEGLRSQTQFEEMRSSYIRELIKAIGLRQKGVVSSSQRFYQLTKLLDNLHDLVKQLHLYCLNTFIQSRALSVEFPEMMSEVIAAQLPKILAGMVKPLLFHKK
# THRB (gene 7068), sequence (P10828 whole entry, looked up, the tested form may be a part): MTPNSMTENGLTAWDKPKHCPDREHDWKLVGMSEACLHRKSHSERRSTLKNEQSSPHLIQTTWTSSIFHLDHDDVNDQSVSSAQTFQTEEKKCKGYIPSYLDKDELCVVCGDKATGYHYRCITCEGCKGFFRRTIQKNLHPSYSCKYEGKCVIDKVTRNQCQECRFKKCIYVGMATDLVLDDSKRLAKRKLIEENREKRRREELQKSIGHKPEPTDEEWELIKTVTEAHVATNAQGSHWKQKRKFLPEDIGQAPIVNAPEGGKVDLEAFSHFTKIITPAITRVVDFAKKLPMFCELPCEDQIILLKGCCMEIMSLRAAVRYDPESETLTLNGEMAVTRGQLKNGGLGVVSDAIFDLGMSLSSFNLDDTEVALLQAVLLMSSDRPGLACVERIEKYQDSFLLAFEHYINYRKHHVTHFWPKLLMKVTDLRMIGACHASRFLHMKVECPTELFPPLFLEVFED
# AR (gene 367), sequence (P10275 whole entry, looked up): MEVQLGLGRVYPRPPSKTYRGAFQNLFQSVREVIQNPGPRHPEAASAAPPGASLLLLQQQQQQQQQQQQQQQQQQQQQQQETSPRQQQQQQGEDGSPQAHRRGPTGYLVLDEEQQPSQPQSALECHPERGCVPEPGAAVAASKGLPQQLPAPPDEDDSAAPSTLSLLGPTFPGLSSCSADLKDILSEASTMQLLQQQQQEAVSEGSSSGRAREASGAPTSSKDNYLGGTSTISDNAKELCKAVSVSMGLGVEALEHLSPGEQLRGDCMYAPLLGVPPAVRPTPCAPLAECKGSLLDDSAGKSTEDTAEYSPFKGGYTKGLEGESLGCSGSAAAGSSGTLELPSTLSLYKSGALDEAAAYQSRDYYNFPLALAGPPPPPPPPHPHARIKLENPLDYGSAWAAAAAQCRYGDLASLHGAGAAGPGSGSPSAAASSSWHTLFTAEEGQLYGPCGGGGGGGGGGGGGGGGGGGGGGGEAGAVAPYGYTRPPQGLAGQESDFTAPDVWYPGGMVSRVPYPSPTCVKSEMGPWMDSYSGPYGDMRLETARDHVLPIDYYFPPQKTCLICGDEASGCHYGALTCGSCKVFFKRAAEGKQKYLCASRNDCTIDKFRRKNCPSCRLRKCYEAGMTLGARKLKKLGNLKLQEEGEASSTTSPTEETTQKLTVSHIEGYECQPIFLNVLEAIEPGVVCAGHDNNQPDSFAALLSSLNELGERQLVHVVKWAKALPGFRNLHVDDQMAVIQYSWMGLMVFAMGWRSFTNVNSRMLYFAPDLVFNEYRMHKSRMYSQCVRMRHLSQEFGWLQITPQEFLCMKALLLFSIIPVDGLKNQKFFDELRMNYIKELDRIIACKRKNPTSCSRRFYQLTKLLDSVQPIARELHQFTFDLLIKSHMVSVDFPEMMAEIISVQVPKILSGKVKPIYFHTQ
# Glucocorticoid receptor (Homo sapiens), sequence (P04150 whole entry, looked up): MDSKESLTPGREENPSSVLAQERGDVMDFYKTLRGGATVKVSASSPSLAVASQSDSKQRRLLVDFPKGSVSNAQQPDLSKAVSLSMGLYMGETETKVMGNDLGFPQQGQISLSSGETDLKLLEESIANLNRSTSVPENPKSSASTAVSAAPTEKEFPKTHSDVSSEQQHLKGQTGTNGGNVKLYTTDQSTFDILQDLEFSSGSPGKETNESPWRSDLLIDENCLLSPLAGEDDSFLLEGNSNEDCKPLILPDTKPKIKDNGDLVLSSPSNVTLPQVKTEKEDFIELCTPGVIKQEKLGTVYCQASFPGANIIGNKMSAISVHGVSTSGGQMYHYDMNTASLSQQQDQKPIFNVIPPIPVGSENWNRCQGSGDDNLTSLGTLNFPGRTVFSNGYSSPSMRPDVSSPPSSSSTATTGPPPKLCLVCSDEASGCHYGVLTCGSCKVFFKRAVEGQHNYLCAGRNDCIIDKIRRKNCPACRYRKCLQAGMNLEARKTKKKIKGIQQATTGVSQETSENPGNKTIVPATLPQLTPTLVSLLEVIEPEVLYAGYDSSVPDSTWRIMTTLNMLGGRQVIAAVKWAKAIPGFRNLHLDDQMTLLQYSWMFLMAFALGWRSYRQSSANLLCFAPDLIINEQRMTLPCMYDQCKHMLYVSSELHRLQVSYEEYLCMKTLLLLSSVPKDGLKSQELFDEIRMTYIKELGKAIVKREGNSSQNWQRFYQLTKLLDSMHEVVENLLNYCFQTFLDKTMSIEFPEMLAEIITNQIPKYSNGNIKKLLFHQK
# human Thromboxane A2 Receptor (TXA2), TBXA2R (gene 6915), sequence (P21731 whole entry, looked up): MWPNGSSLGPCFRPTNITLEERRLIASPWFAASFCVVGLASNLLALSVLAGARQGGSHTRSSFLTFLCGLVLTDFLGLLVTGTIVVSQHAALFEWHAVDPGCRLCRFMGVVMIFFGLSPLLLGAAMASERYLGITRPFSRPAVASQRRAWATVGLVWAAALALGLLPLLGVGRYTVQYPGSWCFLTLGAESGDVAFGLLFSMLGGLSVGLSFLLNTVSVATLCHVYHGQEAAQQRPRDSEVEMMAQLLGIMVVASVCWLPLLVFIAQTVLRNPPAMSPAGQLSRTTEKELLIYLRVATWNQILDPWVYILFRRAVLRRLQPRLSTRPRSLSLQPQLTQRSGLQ
# rat Androgen Receptor (AR), Ar (gene 24208), sequence (P15207 whole entry, looked up): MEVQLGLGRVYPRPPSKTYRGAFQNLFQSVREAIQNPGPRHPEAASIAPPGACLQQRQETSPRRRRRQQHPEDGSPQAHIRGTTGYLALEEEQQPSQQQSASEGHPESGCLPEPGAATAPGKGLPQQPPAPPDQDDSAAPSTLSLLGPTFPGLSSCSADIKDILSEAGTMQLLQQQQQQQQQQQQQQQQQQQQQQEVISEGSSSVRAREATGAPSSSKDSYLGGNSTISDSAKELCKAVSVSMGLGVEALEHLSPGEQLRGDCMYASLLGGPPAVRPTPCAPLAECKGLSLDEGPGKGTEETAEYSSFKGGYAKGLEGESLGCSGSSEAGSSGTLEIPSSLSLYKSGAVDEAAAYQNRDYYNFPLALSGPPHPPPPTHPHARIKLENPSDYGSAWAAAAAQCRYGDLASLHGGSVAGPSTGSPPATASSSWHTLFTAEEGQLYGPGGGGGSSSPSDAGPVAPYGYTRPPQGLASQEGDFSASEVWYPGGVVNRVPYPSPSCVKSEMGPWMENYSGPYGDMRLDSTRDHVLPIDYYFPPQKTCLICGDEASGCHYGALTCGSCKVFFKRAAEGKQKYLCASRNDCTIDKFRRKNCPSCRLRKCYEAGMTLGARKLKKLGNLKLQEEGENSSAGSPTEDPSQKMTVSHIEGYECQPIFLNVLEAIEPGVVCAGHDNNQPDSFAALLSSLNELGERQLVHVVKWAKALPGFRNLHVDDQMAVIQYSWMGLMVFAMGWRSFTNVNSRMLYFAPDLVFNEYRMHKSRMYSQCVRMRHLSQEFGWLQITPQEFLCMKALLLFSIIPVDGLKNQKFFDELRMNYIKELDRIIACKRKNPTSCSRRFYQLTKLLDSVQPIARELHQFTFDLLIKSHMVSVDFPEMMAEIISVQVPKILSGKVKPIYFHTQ
# Retinoic acid receptor RXR-alpha (Homo sapiens), sequence (P19793 whole entry, looked up, the tested form may be a part): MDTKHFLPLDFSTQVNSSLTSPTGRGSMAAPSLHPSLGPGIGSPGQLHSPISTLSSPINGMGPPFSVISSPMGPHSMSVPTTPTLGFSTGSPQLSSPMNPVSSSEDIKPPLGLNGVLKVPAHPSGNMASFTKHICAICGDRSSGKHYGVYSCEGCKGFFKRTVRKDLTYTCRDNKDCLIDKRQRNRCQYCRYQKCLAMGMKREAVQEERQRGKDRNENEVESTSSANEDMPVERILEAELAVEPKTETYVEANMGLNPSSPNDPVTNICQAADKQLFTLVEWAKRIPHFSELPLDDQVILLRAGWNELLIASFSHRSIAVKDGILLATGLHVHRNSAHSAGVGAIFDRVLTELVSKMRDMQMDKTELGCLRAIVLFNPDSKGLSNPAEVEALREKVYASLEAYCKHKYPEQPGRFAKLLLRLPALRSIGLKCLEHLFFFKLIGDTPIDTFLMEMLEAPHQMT
structure (smiles),measurement,setting,value
Sc1nc2ccccc2s1,outcome,DIO2 (gene 1734),inactive
NC(N)=Nc1nc(CSCCC(N)=NS(N)(=O)=O)cs1,outcome,[1],inactive
Cc1cc(-n2nc3ccc(Cl)cc3n2)c(O)c(C(C)(C)C)c1,outcome,[2],inactive
same,outcome,[3],inactive
same,outcome,[4],inactive
CCCCC(CC)COC(=O)CS (stereo not given),AC50,[5],25 µM (active)
Cc1cc2nc3c(=O)[nH]c(=O)nc-3n(C[C@H](O)[C@H](O)[C@H](O)CO)c2cc1C,AC50,IYD (gene 389434),94.2 µM (active)
C=C1CC[C@H]2C[C@@H]1C2(C)C,outcome,[6],inactive
CN(C)CCC(c1ccc(Cl)cc1)c1ccccn1 (stereo not given),AC50,[7],12.7 µM (active)
Cc1cc(C)c(S(=O)(=O)O)cc1N=Nc1cc(S(=O)(=O)O)c2ccccc2c1O,outcome,AR (gene 367),inactive
CCCCCCCCCC/C=C/C1CC(=O)OC1=O (stereo not given),outcome,[8],inactive
c1cc[c]([Bi]([c]2ccccc2)[c]2ccccc2)cc1,AC50,PGR (gene 5241) [9],16.3 µM (active)
same,outcome,PGR (gene 5241) [10],inactive
CC(C)n1c(/C=C/[C@@H](O)C[C@@H](O)CC(=O)O)c(-c2ccc(F)cc2)c2ccccc21,AC50,[11],447 nM (active) and 111 nM (active)
same,outcome,THRB (gene 7068) [12],inactive
same,outcome,[13],inactive
same,outcome,THRB (gene 7068) [14],inactive
same,outcome,[15],inactive
same,outcome,[16],inactive
CCC(C)(CCC(C)C)C(=O)O (stereo not given),outcome,[17],inactive
